Compound activity as filed in PubChem BioAssay.
HCMV inh – inhibitors of human cytomegalovirus | HFF cells, HCMV-luciferase reporter, 72 h; hits give low values | activity change, negative = inhibition, % at 57.5 µM | actives 4.5% (n = 410,000); in the data active = activity change below about -60%; inconclusive = no clear call, values can overlap the other calls; inactive = above about -39%
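Two compound doses tested in HFFs infected with HCMV-luciferase, MOI 1 PFU/cell, 72 h at 37C. Lysate luminescence read with OneGlo; data normalized against buffer-only and 10uM Salinomycin inhibitor controls.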
FMDV inh – antivirals against foot and mouth disease virus; actives 1.2% (n = 410,000); FMDV antiviral cell-based qHTS; AID 1159524; Potency, µM (highest dose often 57.9 µM), for inactives: at the top dose activity change, negative = inhibition, most hits filed as inhibitors; calls by dose curve; tested in HEK293T cells; also: read-out not given here; potency is read from the fitted curve at half-maximal effect; nearly all actives have a fitted effect of over 45% in size
Lassa entry inh – inhibitors of Lassa virus binding or cell entry; Lassa virus pseudotype entry inhibition, cell reporter; Potency, µM (titrated, usually from 37.9 µM), for the others: at the top dose activity change, negative = inhibition, usual class: inhibitors; actives 1.2% (n = 300,000); calls by dose curve; tested in HEK293 cells; also: potency is read from the fitted curve at half-maximal effect; nearly all actives have a fitted effect of over 50% in size
MARV entry inh – Marburg virus entry inhibition; Marburg virus pseudotyped entry inhibition, cell reporter; Potency, µM (series often up to 37.8 µM), for inactives: top-dose activity change, negative = inhibition, hits mostly inhibitors; actives 1.8% (n = 300,000); calls by dose curve; tested in HEK293 cells; also: potency is read from the fitted curve at half-maximal effect
* hit, by the source's call; ? = inconclusive; nt = no result given; ! = not active in a repeat; [ ] = another dose, or the depositor's remark. A selection: hits, their analogues and other compounds. The true share with any hit is near 6.2%. % is scaled to controls: 0 for no effect and ±100 for the full control effect.

SMILES | HCMV inh | FMDV inh | Lassa entry inh | MARV entry inh
CC1CCCN(CCCNC(=O)c2cc3c(s2)-c2ccccc2OC3)C1 (stereo not drawn) | -67* | -6% | ? | 3.2µM*
CCOCCCn1c(SCC(=O)Nc2ccc(OC)cc2)nc2ccccc2c1=O | 5 | -26% | -1%[46.1 µM] | -4%[46.1 µM]
CCOc1ccc(NC(=O)CN(c2ccc(Cl)cc2C)S(=O)(=O)c2ccccc2)cc1 | -69* | -1% | ? | ?
COc1ccc(N(Cc2cc(=O)[nH]c3ccccc23)C(=O)CCl)cc1 | -101* | 20µM* | ? | ?
N#C/C(=C\c1cccnc1)c1ccc([N+](=O)[O-])cc1 | -37 | -16% | ? | -29%
Cc1ccc(S(=O)(=O)Nc2ccc(-c3nnc(SCc4ccccc4Cl)o3)cc2)cc1 | -83* | 4% | ? | ?
Cc1ccc(S(=O)(=O)c2c(C)cc(C)nc2Oc2cccc(C)c2C)cc1 | -22 | -7% | ? | ?
Cc1c(C)c2ccc(OCC(=O)N3CCN(c4ccccc4)CC3)cc2oc1=O | nt | -16% | nt | nt
Cc1ccc(OCC(=O)Nc2ccc(C(=O)OCc3cc(=O)n4ccsc4n3)cc2)cc1C | 1 | 35µM* | -9%[46.1 µM] | nt
Cc1csc2nc(CN3CCN(CC(=O)N(C)C)CC3)cc(=O)n12 | -10 | -7% | 9%[46.1 µM] | ?
COc1ccc(CNC(=O)c2csc(N3CCN(CCc4ccccc4)C3=O)n2)cc1OC | -86* | nt | nt | nt
Cc1ccc(C)c(NS(=O)(=O)c2cc(C(=O)NCc3ccncc3)ccc2C)c1 | -69* | 39% | -6% | ?
CCC(=O)C1=C(c2ccccc2)N(C(=O)CC)n2c(nnc2-c2ccccc2)S1 | -20 | -11% | -11%[46.1 µM] | nt
CC(=O)Nc1ccc(C(=O)Nc2cc(C(F)(F)F)ccc2-n2cnc3ccccc32)cc1 | 47 | -4% | -2% | ?
O=C(O)COc1ccc(/C=N/NC(=O)Cc2ccc(Cl)cc2)cc1 | -101* | -21% | -6%[46.1 µM] | ?
CCOC(=O)c1c(NC(=O)CSc2cn(CCNC(=O)c3ccccc3OC)c3ccccc23)sc2c1CCC2 | -6 | -20% | ? | 13µM*
COc1ccc(CNC(=O)c2c(F)c(F)c(F)c(F)c2F)cc1 | -102* | -3% | 1% | -28%
CC(=O)N(Cc1ccc(F)cc1)C1=C(NCc2ccccc2)C(=O)c2ccccc2C1=O | nt | 35µM* | 6.3µM* | ?
O=C(NCCCN1CCCC1)c1cc(Sc2ccc(F)cc2)nc2ccccc12 | -39 | -13% | nt | ?
N#CCCn1cc(/C=C(\C#N)c2nc3ccccc3s2)c(-c2ccc(F)cc2)n1 | 15 | -12% | -22% | -13%
COc1ccc(CNC(=O)COc2ccc(S(=O)(=O)N3CCCCC3)cc2Cl)cc1 | 5 | -18% | 13µM* | ?
COc1ccc2cc(C(=O)C3CCCN(Cc4cnc(N5CCOCC5)s4)C3)ccc2c1 (stereo not drawn) | -65* | -19% | -29%[46.1 µM] | ?
COc1ccc(N2CC(NC(=O)COc3ccc4ccccc4c3)CC2=O)cc1 (stereo not drawn) | 13 | -15% | -16%[46.1 µM] | nt
Cc1ccc(NC(=O)CCc2c[nH]c3ccccc23)nc1 | -74* | 4% | ? | ?
Cc1no[n+]([O-])c1COc1cccc(/C=N/Nc2nncn2N)c1 | -82* | 0% | nt | nt
SMILES | HCMV inh | FMDV inh | Lassa entry inh | MARV entry inh
COc1ccc(OC2CCN(S(=O)(=O)c3cccc(F)c3)CC2)cc1 | -97* | ? | -28%[46.1 µM] | -3%[46.1 µM]
COCC(C)NC(=O)CSc1nc(-c2ccccc2)c(-c2ccccc2)o1 (stereo not drawn) | -67* | nt | ? | ?
COc1cc(CN2C[C@@H](CO)O[C@@H](n3cnc4c(N5CCN(c6ccccc6)CC5)ncnc43)C2)cc(OC)c1OC | -34 | ? | nt | nt
Cc1cc(NC(=O)NC(=O)c2ccccc2NC(=O)CN)ccc1Oc1ncc(Br)cn1 | -84* | -5% | 0% | ?
CCCOc1ccc(C(O)C(CN2CCOCC2)c2ccccc2)cc1 (stereo not drawn) | ? | -22% | -20% | -6%
CCOC(=O)c1[nH]c(C)c(C(=O)NCCN2CCOCC2)c1C | -2 | -2% | nt | nt
O=S(=O)(Oc1ccccc1)c1ccc(Cl)c(Cl)c1 | -5 | 4% | 0%[46.1 µM] | 1%[46.1 µM]
CNC[C@@H](CC1CCCCC1)NC[C@H](CC(C)C)NCCc1cccc(C(F)(F)F)c1 | -99* | ? | nt | nt
Oc1c(C(c2ccccc2Cl)N2CCCC2)ccc2cccnc12 (stereo not drawn) | -5 | ? | nt | nt
Cc1cccc(C)c1NC(=O)CNC(=O)C12CC3CC(CC(O)(C3)C1)C2 | -73* | -12% | 0% | ?
COc1ccc(-c2ccc(NS(=O)(=O)c3ccccc3Cl)cc2)nn1 | -26 | 5% | ? | nt
COc1ccccc1CCNC(=O)C1CCN(c2nnc(C)c3c(C)n(-c4ccc(C)cc4)nc23)CC1 | -93*! | -9% | ? | nt
O=Cc1cn(CCC(=O)O)nc1-c1cccc2ccccc12 | -26 | 3% | 29%[46.1 µM] | 7%
